The subject of experiment [1] is Human papillomavirus type 1a protein E7 (residues 44-93). Kind of experiment: small molecules binding HPV E7 44-93 – biochemical, small-molecule microarray, residues 44-93, 635 nm fluorescence, primary screen (AID 1108).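 Also: E7 fragment applied at 1 µg/mL in TBST for 1 h at 4 C; score combines spot fluorescence with its signal to noise ratio.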 The conditions noted are these: fluorescence 635 nm, higher = more signal.
Experiment [2] is described as follows: hepatitis C replication reporter changes, two-sided – Huh7 cells, luciferase reporter, HCV replication inhibitor project, primary screen (AID 1109).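 Also: huh7 hepatoma cells harbouring a luciferase neomycin HCV replicon reporter; luciferase luminescence as measure of HCV replicon replication; test concentration not given here.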 The conditions noted are these: Huh7 HCV replicon luciferase reporter, 48 h; higher = more signal. In general terms: Reporter assays use an easily measured gene product as a stand-in for the process of interest.
Experiment [3] addresses Left-right determination factor 2 (Homo sapiens) (UniProt O00292). Kind of experiment: small molecules binding LEFTY2 protein – biochemical, small-molecule microarray, 635 nm fluorescence scan, primary screen (AID 1110). The note with it: higher = more signal.
Experiment [4] deals with Calmodulin-1 (Homo sapiens) (UniProt P0DP23). Kind of experiment: small molecules binding calmodulin-1 with EGTA – biochemical, small-molecule microarray, Cy5-labelled CALM1, profiling panel (AID 1111).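 Also: labelled calmodulin applied in Tris saline Tween buffer holding calcium plus EGTA and DTT.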 The conditions noted are these: Cy5-CALM1 binding fluorescence, higher = more signal.
For experiment [5] the target is unchanged. Kind of experiment: small molecules binding Ca-loaded calmodulin-1 – biochemical, small-molecule microarray, Cy5-labelled CALM1, plus calcium, artefact control for SMM control-protein annotation, profiling panel (AID 1112).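 Also: score merges spot fluorescence with signal to noise from triplicate slides.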 The note with it: Cy5-CALM1 binding fluorescence, higher = more signal.
A short description of experiment [6]: probe aWnt5a binding to arrayed compounds – biochemical, biotinylated probe, 635/667 nm fluorescence, primary screen (AID 1113).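 Also: score merges 667 nm fluorescence intensity with signal-to-noise per printed feature.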 The note with it: small-molecule microarray, higher = more signal.
Experiment [7] can be described thus: probe aShh binding to arrayed compounds – biochemical, biotinylated probe, 635/667 nm fluorescence, primary screen (AID 1114).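 Also: probe is biotin-labelled aShh protein from a stem cell growth factor screen; measures binding of labelled protein to compounds printed on the slide; score merges feature fluorescence at 667 nm with signal-to-noise.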 The note with it: small-molecule microarray, higher = more signal.
A short description of experiment [8]: probe aNog binding to arrayed compounds – biochemical, biotinylated probe, 635/667 nm fluorescence, primary screen (AID 1115).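 Also: probe is biotinylated aNog protein used at 0.15 µg/mL for 1 h at 4 C; z-score combines 667 nm fluorescence of each spot with its signal to noise.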 The note with it: small-molecule microarray, higher = more signal.
The target of experiment [9] is Torsin-1A-interacting protein 1 (Homo sapiens) (UniProt Q5JTV8). Description: compound microarray binding of lysate hLAP1 – cell lysate, small-molecule microarray, COS7 lysate, 635/667 nm fluorescence, primary screen (AID 1116). The conditions noted are these: 635 nm fluorescence, higher = more signal.
Torsin-1A-interacting protein 1 (Homo sapiens), sequence (Q5JTV8 whole entry, looked up): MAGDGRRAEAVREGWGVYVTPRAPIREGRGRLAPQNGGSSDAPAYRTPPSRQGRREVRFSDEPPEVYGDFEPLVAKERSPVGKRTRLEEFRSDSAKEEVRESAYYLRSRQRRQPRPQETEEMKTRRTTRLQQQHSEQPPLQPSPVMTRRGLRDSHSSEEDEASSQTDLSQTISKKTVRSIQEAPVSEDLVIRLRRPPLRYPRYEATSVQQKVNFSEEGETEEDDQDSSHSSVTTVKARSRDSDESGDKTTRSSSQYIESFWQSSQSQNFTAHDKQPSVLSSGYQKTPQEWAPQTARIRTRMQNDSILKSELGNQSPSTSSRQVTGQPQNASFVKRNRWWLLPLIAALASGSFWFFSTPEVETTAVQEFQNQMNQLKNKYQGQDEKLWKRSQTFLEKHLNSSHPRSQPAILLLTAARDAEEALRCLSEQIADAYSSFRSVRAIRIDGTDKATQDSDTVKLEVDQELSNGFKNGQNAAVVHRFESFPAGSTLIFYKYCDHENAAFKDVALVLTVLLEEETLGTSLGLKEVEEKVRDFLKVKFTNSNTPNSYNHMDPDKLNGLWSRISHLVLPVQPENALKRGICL
For experiment [10], the target named is Alpha-bungarotoxin (Bungarus multicinctus) (UniProt P60615). Description: compounds binding labelled alpha-BTX control protein – biochemical, small-molecule microarray, Alexa647 label, 635/667 nm fluorescence, artefact control for SMM control protein annotation, profiling panel (AID 1117). The note with it: alpha-BTX-A647 binding fluorescence, higher = more signal.
Alpha-bungarotoxin (Bungarus multicinctus), sequence (P60615 whole entry, looked up): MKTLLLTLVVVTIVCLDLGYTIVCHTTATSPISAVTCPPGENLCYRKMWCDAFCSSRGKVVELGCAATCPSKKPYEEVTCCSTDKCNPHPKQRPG

Experiment [11] has as its target Albumin (Bos taurus) (UniProt P02769). Kind of experiment: compounds binding labelled BSA control protein – biochemical, small-molecule microarray, Alexa647 label, 635/667 nm fluorescence, artefact control for SMM control protein annotation, profiling panel (AID 1118).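 Also: score merges 667 nm emission intensity and signal-to-noise per printed compound spot.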 The note with it: BSA-A647 binding, fluorescence 635 nm, higher = more signal.
Experiment [12] in a line: probe aXIP binding to arrayed compounds – biochemical, NeuroSMM set, 635/667 nm fluorescence, primary screen (AID 1119).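 Also: probe is the protein aXip251-270 applied at 1 µg/mL to compound-printed slides; binding of probe to printed compounds measured as 667 nm fluorescence plus signal to noise.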 The note with it: small-molecule microarray, higher = more signal, called active from +8 up or from −8 down.
The nature of experiment [13]: probe aNOTCH3 binding on compound microarray – biochemical, small-molecule microarray, 635/667 nm fluorescence, primary screen (AID 1120).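 Also: probe is a biotin-tagged antibody raised against NOTCH3 rather than NOTCH3 protein; score merges spot fluorescence near 667 nm with spot signal to noise.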 The conditions noted are these: higher = more signal.
Experiment [14] can be described thus: probe aNOTCH2 binding on compound microarray – biochemical, small-molecule microarray, 635/667 nm fluorescence, primary screen (AID 1121).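 Also: score merges feature fluorescence read at 667 nm with its signal to noise.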 The note with it: higher = more signal.
Experiment [15] deals with Carbonic anhydrase 2 (Homo sapiens) (UniProt P00918). Kind of experiment: compounds binding carbonic anhydrase 2 – biochemical, small-molecule microarray, Alexa647-labelled CAII, profiling panel (AID 1122). The note with it: CAII-A647 binding fluorescence, higher = more signal.
Experiment [16] in a line: COS7 lysate on small-molecule microarray, probe aHis, 635 nm (AID 1123).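 Also: z-score combines 667nm fluorescence intensity with signal-to-noise per printed compound spot.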 The note with it: COS7 cell lysate, fluorescence, higher = more signal.
A short description of experiment [17]: probe aLAP1 signal on lysate-treated microarray – cell lysate, small-molecule microarray, COS7 lysate, primary screen (AID 1124).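 Also: lysate comes from COS7 cells expressing LAP1 and is applied at 0.3 µg/mL; score merges spot fluorescence near 667 nm with signal-to-noise over triplicate slides.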 The conditions noted are these: probe aLAP1, fluorescence, higher = more signal.
Experiment [18] relates to Sam68 (KHDRBS1). Kind of experiment: compounds binding KHDRBS1 protein – biochemical, small-molecule microarray, 635 nm fluorescence, primary screen (AID 1125).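 Also: score merges 667 nm channel intensity with signal to noise over triplicate slides.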 The conditions noted are these: higher = more signal.
Experiment [19] deals with Chordin-like protein 2 (CHRDL2). Description: compounds binding chordin-like 2 – biochemical, small-molecule microarray, 635 nm fluorescence, primary screen (AID 1126).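 Also: printed compound slides probed with Chrdl2 protein at 4 µg/mL for 1 h at 4 C; score merges 667 nm emission intensity with signal to noise over three replicate slides.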 The conditions noted are these: fluorescence 635 nm, higher = more signal.
The target in experiment [20] is Concanavalin-A (Canavalia ensiformis) (UniProt P02866). Description: compounds binding concanavalin A lectin – biochemical, small-molecule microarray, Alexa647 label, 635 nm, artefact control for SMM control protein annotation, primary screen (AID 1127).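 Also: z combines 667 nm emission intensity with signal-to-noise across three replicate slides.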 The conditions noted are these: ConA-A647 binding fluorescence, higher = more signal.
Concanavalin-A (Canavalia ensiformis), sequence (P02866 whole entry, looked up): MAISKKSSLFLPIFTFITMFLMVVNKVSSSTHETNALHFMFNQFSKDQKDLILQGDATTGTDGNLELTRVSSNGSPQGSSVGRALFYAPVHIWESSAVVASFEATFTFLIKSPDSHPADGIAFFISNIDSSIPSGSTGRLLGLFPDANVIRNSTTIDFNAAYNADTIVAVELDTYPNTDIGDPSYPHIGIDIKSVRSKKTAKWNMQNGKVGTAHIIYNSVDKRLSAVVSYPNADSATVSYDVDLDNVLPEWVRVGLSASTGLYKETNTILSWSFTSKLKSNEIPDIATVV

Calls of active or inactive are those of the source.

Albumin (Bos taurus), sequence (P02769 whole entry, looked up): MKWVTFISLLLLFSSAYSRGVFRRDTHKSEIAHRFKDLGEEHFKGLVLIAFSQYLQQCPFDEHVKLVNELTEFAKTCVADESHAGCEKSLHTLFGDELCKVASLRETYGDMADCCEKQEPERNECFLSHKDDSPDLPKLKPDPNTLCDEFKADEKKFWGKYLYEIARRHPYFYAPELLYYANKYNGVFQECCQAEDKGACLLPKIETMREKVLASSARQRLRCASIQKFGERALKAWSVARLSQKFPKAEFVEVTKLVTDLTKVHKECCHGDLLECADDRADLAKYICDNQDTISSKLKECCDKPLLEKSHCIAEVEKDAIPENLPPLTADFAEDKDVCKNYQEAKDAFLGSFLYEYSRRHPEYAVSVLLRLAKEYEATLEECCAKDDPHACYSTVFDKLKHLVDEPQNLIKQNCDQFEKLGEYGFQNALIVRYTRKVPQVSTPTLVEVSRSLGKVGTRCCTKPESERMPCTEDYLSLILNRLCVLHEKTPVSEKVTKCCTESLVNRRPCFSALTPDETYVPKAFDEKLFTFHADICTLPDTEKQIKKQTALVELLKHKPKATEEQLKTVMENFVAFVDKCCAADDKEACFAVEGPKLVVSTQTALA
Left-right determination factor 2 (Homo sapiens), sequence (O00292 whole entry, looked up): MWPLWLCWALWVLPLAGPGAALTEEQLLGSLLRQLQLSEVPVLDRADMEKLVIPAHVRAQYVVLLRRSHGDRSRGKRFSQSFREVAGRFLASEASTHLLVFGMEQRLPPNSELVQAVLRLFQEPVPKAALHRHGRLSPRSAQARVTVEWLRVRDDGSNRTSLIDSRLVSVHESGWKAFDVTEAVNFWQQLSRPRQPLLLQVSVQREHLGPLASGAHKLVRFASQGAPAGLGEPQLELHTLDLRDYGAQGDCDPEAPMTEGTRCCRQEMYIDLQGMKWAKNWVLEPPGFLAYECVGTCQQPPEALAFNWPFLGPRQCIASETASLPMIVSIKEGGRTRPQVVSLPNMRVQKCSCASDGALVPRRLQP

Regarding `CC(C)C[C@@H]1NC(=O)[C@H]2C[C@@H](C(=O)NCCCCCNC(=O)CS)[C@@H](c3cccc(OCCO)c3)N2C1=O`, the composite z-score in [1] was 1.38; in [3], 1.25; in experiment [4], 0.193; in experiment [5], -0.364; in experiment [6], -0.194; in [7] it was -0.358. For the same compound, the composite z-score in experiment [8] was -0.0428; in experiment [9], 0.698; in experiment [10], 0.812; in experiment [11], 0.258; in experiment [13], 0.191; in [14] it was -0.0358. For the same compound, the composite z-score is 0.561 in [15]; 1.32 in experiment [16]; 0.438 in experiment [17]; 1.3 in experiment [18]; 1.39 in experiment [19]; 1 in experiment [20]. This compound came in with a z-score in [2] of -0.265. The composite Z-score in [12] was -0.014 (inactive).
Turning to `COC(=O)C(CC#Cc1ccc2c(c1)[C@]1(C(=O)N2)[C@H](c2ccc(OCCO)cc2)N2[C@H](c3ccccc3)[C@H](c3ccccc3)OC(=O)[C@H]2[C@@H]1C(=O)NC[C@H](O)c1ccccc1)C(=O)OC`, the composite z-score in experiment [1] was 1.17; in experiment [3], -0.0571; in [4] it was 0.794; in experiment [5] it was 0.524; in experiment [6] it was -0.0346; in [7], 0.356. The composite z-score is 0.333 in experiment [8]; -0.585 in [9]; 2.1 in experiment [10]; 0.819 in experiment [11]; 0.0556 in experiment [13]; -0.115 in experiment [14]. Besides, the composite z-score in experiment [15] was 0.497; in experiment [16], 1.97; in experiment [17], -0.131; in experiment [18] it was 1.29; in experiment [19], -0.28; in experiment [20], 1.14. Further, in [2], the z-score is -1.39. In addition, the composite Z-score in [12] was 0.0996 (inactive).
For the compound `Cc1ccc(S[C@]2(C(=O)NCc3ccccc3)CC(=O)N(Cc3ccccc3Cl)[C@@H]2c2ccc(CO)cc2I)cc1`, the composite z-score in experiment [1] was -0.173; in experiment [3], -2.11; in experiment [4] it was -0.162; in experiment [5], 0.137; in experiment [6], -0.124; in experiment [7], -0.426. In addition, the composite z-score is -0.581 in experiment [8]; 0.0931 in experiment [9]; 1.7 in [10]; 0.451 in experiment [11]; -0.275 in [13]; -0.198 in experiment [14]. For the same compound, the composite z-score in [15] is 0.721; in experiment [16] it was 0.616; in experiment [17] it was 0.198; in experiment [18] it was -0.414; in experiment [19], -1.03; in [20], -0.139. The compound further gave a z-score in experiment [2] of -1.74. The composite Z-score in [12] is -0.422 (inactive).
`CC(C)Cc1ccc(CN2CC[C@@H](NS(=O)(=O)c3ccccc3)C2)cc1`: the composite z-score was 0.429 in experiment [1]; 0.0423 in [3]; -0.856 in [4]; -0.859 in experiment [5]; -0.176 in experiment [6]; -0.455 in experiment [7]. Further, the composite z-score in experiment [8] was -0.438; in experiment [9], -0.633; in experiment [10], -0.577; in experiment [11], -0.623; in experiment [13] it was -0.187; in [14] it was -0.173. The composite z-score was -0.114 in experiment [15]; 0.48 in [16]; 0.0054 in experiment [17]; 0.532 in experiment [18]; 0.449 in experiment [19]; -0.36 in [20]. The z-score in [2] was -4.17. In [12], the composite Z-score is 0.119 (inactive).
Take `C=CCOC(=O)[C@@H]1[C@H]2C(=O)O[C@H](c3ccccc3)[C@H](c3ccccc3)N2[C@H](c2ccc(OCCOC(=O)[C@@H]3C[C@@H]4C(=O)N[C@@H](Cc5ccccc5)C(=O)N4[C@@H]3c3cccc(OCCO)c3)cc2)[C@@]12C(=O)Nc1ccc(I)cc12`: the composite z-score in experiment [1] is 1.36; in experiment [3] it was 0.692; in experiment [4], -0.0116; in experiment [5], -0.137; in [6], -0.0516; in experiment [7], -0.0211. For the same compound, the composite z-score in [8] was 1.07; in experiment [9] it was 1.31; in experiment [10], 1.25; in experiment [11], -0.912; in [13] it was -0.0328; in [14], -0.0389. Besides, the composite z-score in experiment [15] came to 0.537; in experiment [16], 1.1; in experiment [17], 0.283; in [18], 1.31; in [19] it was 1.11; in experiment [20], 0.795. Besides, the z-score in experiment [2] is -1.34. Further, the composite Z-score in experiment [12] is -0.292 (inactive).
